# Measurements as given in PubChem BioAssay.
# Calls of active or inactive are those of the source.
# Experiments:
# Albumin (Bos taurus) = Albumin (Bos taurus) (UniProt P02769); test: compounds binding labelled BSA control protein – biochemical, small-molecule microarray, Alexa647 label, 635/667 nm fluorescence, artefact control for SMM control protein annotation, profiling panel (AID 1118); settings: BSA-A647 binding, fluorescence 635 nm, higher = more signal;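 also: score merges 667 nm emission intensity and signal-to-noise per printed compound spot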
# [1] = probe aXIP binding to arrayed compounds – biochemical, NeuroSMM set, 635/667 nm fluorescence, primary screen (AID 1119); settings: small-molecule microarray, higher = more signal, called active from +8 up or from −8 down;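 also: probe is the protein aXip251-270 applied at 1 µg/mL to compound-printed slides; binding of probe to printed compounds measured as 667 nm fluorescence plus signal to noise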
# [2] = probe aNOTCH3 binding on compound microarray – biochemical, small-molecule microarray, 635/667 nm fluorescence, primary screen (AID 1120); settings: higher = more signal;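 also: probe is a biotin-tagged antibody raised against NOTCH3 rather than NOTCH3 protein; score merges spot fluorescence near 667 nm with spot signal to noise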
# [3] = probe aNOTCH2 binding on compound microarray – biochemical, small-molecule microarray, 635/667 nm fluorescence, primary screen (AID 1121); settings: higher = more signal;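 also: score merges feature fluorescence read at 667 nm with its signal to noise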
# [4] = molecular target: Carbonic anhydrase 2 (Homo sapiens) (UniProt P00918); test: compounds binding carbonic anhydrase 2 – biochemical, small-molecule microarray, Alexa647-labelled CAII, profiling panel (AID 1122); settings: CAII-A647 binding fluorescence, higher = more signal
# [5] = COS7 lysate on small-molecule microarray, probe aHis, 635 nm (AID 1123); settings: COS7 cell lysate, fluorescence, higher = more signal;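 also: z-score combines 667nm fluorescence intensity with signal-to-noise per printed compound spot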
# [6] = probe aLAP1 signal on lysate-treated microarray – cell lysate, small-molecule microarray, COS7 lysate, primary screen (AID 1124); settings: probe aLAP1, fluorescence, higher = more signal;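 also: lysate comes from COS7 cells expressing LAP1 and is applied at 0.3 µg/mL; score merges spot fluorescence near 667 nm with signal-to-noise over triplicate slides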
# Sam68 (KHDRBS1) = test: compounds binding KHDRBS1 protein – biochemical, small-molecule microarray, 635 nm fluorescence, primary screen (AID 1125); settings: higher = more signal;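 also: score merges 667 nm channel intensity with signal to noise over triplicate slides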
# [7] = tested on: Chordin-like protein 2 (CHRDL2); test: compounds binding chordin-like 2 – biochemical, small-molecule microarray, 635 nm fluorescence, primary screen (AID 1126); settings: fluorescence 635 nm, higher = more signal;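 also: printed compound slides probed with Chrdl2 protein at 4 µg/mL for 1 h at 4 C; score merges 667 nm emission intensity with signal to noise over three replicate slides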
# [8] = molecular target: Concanavalin-A (Canavalia ensiformis) (UniProt P02866); test: compounds binding concanavalin A lectin – biochemical, small-molecule microarray, Alexa647 label, 635 nm, artefact control for SMM control protein annotation, primary screen (AID 1127); settings: ConA-A647 binding fluorescence, higher = more signal;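 also: z combines 667 nm emission intensity with signal-to-noise across three replicate slides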
# [9] = compounds binding Alexa647 anti-His antibody – biochemical, small-molecule microarray, 635 nm fluorescence, artefact control for SMM control protein annotation, primary screen (AID 1128); settings: higher = more signal;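 also: score merges feature fluorescence with signal-to-noise for each printed compound spot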
# [10] = tested on: Human papillomavirus type 1a E7 protein (residues 1-88); test: HPV1a E7 small-molecule binders, primary screen, biochemical, small-molecule microarray, residues 1-88, 635 nm (AID 1129); settings: small-molecule microarray binding, fluorescence 635 nm; higher = more signal
# [11] = molecular target: Focal adhesion kinase 1 (Homo sapiens) (UniProt Q05397); test: PTK2 protein binding on printed compound slides – biochemical, small-molecule microarray, 635/667 nm fluorescence, BSA, DTT, primary screen (AID 1130); settings: 635 nm fluorescence, higher = more signal;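 also: composite of spot emission at 667 nm and signal to noise over triplicate slides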
# [12] = tested on: Fibrinogen (Alexa647-labelled); test: Alexa647-fibrinogen binding to printed small molecules – biochemical, small-molecule microarray, 635/667 nm fluorescence, artefact control for SMM control-protein annotation, profiling panel (AID 1131); settings: fibrinogen-A647 binding fluorescence, higher = more signal;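 also: z-score merges 667 nm fluorescence with per-spot signal-to-noise over triplicate slides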
# [13] = molecular target: Follistatin (Homo sapiens) (UniProt P19883); test: FST protein binding to printed compounds – biochemical, small-molecule microarray, 635/667 nm fluorescence, primary screen (AID 1132); settings: 635 nm fluorescence, higher = more signal
# [14] = molecular target: Fibroblast growth factor 2 (Homo sapiens) (UniProt P09038); test: basic fibroblast growth factor binding to printed compounds – biochemical, small-molecule microarray, 635/667 nm fluorescence, primary screen (AID 1133); settings: FGF2, fluorescence 635/667, higher = more signal
# [15] = JC-1 mitochondrial potential readout, lung cancer cells – cell-based, A549, JC-1 fluorescence, basal, 24 h, 100 nL, profiling panel (AID 1138); settings: higher = more signal;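 also: A549 lung adenocarcinoma cells under basal conditions with no added stimulus; test concentration not given here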
# Lefty1 = Lefty1 protein binding to printed compounds – biochemical, small-molecule microarray, 635/667 nm fluorescence, primary screen (AID 1139); settings: fluorescence 635/667, higher = more signal
# [16] = tested on: wheat germ agglutinin (Triticum aestivum), Alexa647-labelled; test: Alexa647-WGA lectin binding to printed small molecules – biochemical, small-molecule microarray, 635/667 nm fluorescence, artefact control for SMM control-protein annotation, profiling panel (AID 1140); settings: WGA-A647 binding, 635 nm fluorescence, higher = more signal;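 also: score merges 667 nm feature emission with signal to noise over triplicate slides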
# [17] = molecular target: Luciferin 4-monooxygenase (Photinus pyralis) (UniProt P08659); test: inhibition of purified Photinus pyralis luciferase – biochemical, luminescence, purified enzyme, 2006 set, primary screen (AID 1141); settings: purified firefly luciferase, SteadyGlo luminescence, 30 min; higher = more signal, called active from +8 up or from −8 down;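 also: cell-free assay with purified firefly luciferase at 100 ng per well in PBS; test concentration not given here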
# Sequence of Luciferin 4-monooxygenase (Photinus pyralis) (P08659 whole entry, looked up): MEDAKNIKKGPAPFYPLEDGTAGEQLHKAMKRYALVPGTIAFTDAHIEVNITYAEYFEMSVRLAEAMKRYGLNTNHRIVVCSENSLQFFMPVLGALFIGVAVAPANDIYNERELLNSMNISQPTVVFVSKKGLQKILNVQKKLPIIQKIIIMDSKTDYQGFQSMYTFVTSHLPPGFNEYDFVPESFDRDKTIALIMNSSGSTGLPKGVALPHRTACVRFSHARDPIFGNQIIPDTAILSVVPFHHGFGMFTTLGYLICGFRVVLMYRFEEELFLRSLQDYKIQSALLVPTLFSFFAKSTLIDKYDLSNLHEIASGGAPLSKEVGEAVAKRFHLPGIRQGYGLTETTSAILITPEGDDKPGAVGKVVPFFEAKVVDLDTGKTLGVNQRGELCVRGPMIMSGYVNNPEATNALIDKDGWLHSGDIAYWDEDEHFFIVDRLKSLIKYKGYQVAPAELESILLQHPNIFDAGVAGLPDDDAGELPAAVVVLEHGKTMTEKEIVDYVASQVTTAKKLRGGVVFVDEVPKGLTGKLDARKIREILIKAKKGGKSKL
# Sequence of Albumin (Bos taurus) (P02769 whole entry, looked up): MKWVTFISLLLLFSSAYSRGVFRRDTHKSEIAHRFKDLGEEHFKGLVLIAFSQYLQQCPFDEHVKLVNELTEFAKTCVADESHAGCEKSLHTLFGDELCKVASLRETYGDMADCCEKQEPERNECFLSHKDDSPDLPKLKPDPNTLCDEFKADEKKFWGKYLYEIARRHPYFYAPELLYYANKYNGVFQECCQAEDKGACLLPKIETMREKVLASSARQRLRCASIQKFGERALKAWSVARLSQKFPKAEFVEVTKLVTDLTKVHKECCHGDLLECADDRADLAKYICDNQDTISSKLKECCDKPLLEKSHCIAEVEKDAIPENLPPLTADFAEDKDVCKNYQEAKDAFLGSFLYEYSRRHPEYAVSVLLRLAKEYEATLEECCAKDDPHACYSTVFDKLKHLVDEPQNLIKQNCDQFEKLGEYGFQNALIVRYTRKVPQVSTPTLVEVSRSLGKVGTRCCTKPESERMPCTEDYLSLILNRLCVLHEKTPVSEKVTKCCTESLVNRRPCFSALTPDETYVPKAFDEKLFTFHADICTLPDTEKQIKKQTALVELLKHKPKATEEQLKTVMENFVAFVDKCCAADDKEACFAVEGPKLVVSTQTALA
# Sequence of Fibroblast growth factor 2 (Homo sapiens) (P09038 whole entry, looked up): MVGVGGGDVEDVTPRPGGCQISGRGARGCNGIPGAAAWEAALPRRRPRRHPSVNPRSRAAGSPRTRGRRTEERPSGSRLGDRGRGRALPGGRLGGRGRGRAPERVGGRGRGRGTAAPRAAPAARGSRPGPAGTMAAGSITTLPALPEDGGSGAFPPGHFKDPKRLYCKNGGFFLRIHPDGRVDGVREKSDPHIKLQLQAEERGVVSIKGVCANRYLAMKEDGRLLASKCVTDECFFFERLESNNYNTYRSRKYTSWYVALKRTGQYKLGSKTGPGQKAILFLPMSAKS
# Sequence of Focal adhesion kinase 1 (Homo sapiens) (Q05397 whole entry, looked up): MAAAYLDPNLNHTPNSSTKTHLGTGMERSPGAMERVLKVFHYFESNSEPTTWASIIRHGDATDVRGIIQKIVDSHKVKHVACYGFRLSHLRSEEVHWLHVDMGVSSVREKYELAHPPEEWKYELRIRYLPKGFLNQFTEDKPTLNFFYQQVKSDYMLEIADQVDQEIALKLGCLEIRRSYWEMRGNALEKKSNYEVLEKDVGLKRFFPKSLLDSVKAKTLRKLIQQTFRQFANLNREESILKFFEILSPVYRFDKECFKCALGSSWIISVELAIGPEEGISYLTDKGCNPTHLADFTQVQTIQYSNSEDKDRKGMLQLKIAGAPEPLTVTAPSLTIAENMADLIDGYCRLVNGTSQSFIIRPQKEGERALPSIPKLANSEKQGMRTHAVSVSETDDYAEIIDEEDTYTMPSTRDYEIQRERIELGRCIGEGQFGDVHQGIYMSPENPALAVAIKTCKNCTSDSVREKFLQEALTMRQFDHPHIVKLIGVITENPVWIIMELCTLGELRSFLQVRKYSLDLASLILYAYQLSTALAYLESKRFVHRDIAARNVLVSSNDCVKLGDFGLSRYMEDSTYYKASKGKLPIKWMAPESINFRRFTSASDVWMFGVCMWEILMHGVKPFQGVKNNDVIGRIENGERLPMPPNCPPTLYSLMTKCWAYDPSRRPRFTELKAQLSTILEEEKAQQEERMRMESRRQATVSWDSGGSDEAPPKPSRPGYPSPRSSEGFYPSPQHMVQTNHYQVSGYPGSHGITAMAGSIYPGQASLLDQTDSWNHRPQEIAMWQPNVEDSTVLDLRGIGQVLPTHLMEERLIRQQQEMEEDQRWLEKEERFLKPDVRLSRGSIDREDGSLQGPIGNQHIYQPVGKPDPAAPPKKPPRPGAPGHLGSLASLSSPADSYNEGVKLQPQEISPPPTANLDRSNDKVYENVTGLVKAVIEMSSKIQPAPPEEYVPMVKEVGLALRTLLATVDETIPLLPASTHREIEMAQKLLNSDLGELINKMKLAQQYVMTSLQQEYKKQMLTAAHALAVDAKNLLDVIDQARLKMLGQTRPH
# Sequence of Concanavalin-A (Canavalia ensiformis) (P02866 whole entry, looked up): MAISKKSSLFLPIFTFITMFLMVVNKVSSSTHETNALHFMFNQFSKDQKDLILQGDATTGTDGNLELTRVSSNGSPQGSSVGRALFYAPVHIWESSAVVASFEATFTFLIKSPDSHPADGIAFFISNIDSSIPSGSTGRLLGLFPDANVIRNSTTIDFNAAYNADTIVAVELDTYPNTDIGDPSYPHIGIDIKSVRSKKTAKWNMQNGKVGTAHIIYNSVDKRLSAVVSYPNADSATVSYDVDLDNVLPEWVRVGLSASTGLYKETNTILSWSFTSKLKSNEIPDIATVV
# Sequence of Follistatin (Homo sapiens) (P19883 whole entry, looked up): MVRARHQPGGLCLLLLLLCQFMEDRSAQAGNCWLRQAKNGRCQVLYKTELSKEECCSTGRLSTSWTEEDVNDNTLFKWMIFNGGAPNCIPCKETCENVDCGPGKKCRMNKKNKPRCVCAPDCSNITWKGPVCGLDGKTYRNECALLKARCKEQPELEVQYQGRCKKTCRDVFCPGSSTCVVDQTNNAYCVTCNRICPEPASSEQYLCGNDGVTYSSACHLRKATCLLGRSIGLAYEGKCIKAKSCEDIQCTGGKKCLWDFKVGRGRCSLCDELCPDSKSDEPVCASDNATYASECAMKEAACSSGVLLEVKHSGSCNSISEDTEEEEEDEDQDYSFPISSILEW
SMILES,composite z-score (Albumin (Bos taurus)),composite Z-score [1],composite z-score [2],composite z-score [3],composite z-score [4],composite z-score [5],composite z-score [6],composite z-score (Sam68 (KHDRBS1)),composite z-score [7],composite z-score [8],composite z-score [9],composite z-score [10],composite z-score [11],composite z-score [12],composite z-score [13],composite z-score [14],z-score [15],composite z-score (Lefty1),composite z-score [16],z-score [17]
COCCOC(=O)N1C(=O)[C@@]2(c3ccccc31)[C@H](c1ccc(OCCO)cc1)N1[C@H](c3ccccc3)[C@H](c3ccccc3)OC(=O)[C@H]1[C@@H]2C(=O)N1CCN(c2ncccn2)CC1,0.0718,-0.216 (inactive),0.146,0.0248,0.351,1.78,0.282,1.3,0.756,1.1,0.46,1.2,0.929,0.869,1.43,1.69,-1.03,1.37,1.04,-0.135 (inactive)
C=CCC(OC(C)=O)[C@@H]1[C@@H](N(Cc2cc3ccccc3o2)C(=O)c2ccc(-c3ccccc3)cc2)c2cc(OCCCO)ccc2N1C(=O)c1ccc2ccccc2n1 (stereo not given in full),0.593,0.176 (inactive),-0.0362,-0.0901,0.0088,0.23,0.269,-0.626,0.163,-1.34,-0.492,-1.42,0.202,-0.858,0.313,-0.171,1.71,-0.194,-0.0535,-0.847 (inactive)
COCC(=C=CC[C@@H](O)c1ccc(OCCO)cc1)C[C@@H](O)COCc1ccccc1,0.769,-0.727 (inactive),0.0528,-0.0796,0.805,2.3,0.686,1.28,0.0466,0.547,1.29,0.893,0.106,-0.262,1.34,1.41,0.974,1.01,0.904,-1.7 (inactive)
CC(C)c1ccc(NN2C(C(O)C(C)C)C=CC3C(=O)N(c4ccccc4)C(=O)C32)cc1 (stereo not given),1.07,0.349 (inactive),0.761,0.353,0.615,2.89,1.43,1.31,-0.256,1.2,1.66,1.26,0.811,1.04,0.754,0.013,-0.81,0.172,1.12,-1.73 (inactive)
COc1ccc(C#Cc2ccc3c(c2)[C@]2(C(=O)N3)[C@H](c3ccc(OCCO)cc3)N3[C@H](c4ccccc4)[C@H](c4ccccc4)OC(=O)[C@H]3[C@@H]2C(=O)O)cc1,-0.0067,-0.221 (inactive),1.18,-0.0907,0.653,3.18,0.811,1.3,0.234,0.761,0.406,1.22,0.583,0.771,1.15,0.485,-2.54,1.63,0.416,-4.63 (inactive)
O=C1NC(=O)C2C1C=CC(C(O)c1ccc(F)cc1)N2Nc1ccccn1 (stereo not given),0.691,-0.531 (inactive),-0.004,-0.0771,0.831,2.77,-0.393,-0.288,0.317,0.356,0.842,0.399,0.113,0.796,0.269,0.0568,-0.108,-0.269,0.118,-0.855 (inactive)
C=C(CCCC)C(=O)CC[C@H](OC(=O)c1cccnc1)c1ccc(CO)o1,0.133,0.0385 (inactive),0.19,-0.0323,0.555,1.07,1.06,1.3,0.608,1.1,3.27,1.2,-0.188,0.664,1.18,1.27,-0.555,1.65,0.791,-1.33 (inactive)
C[N+](C)(C)CCCC[C@@H]1NC(=O)[C@H]2C[C@@H](C(=O)NCCCCCNC(=O)CS)[C@@H](c3ccc(O)cc3)N2C1=O,0.896,0.325 (inactive),-0.154,-0.158,0.678,1.45,0.361,0.616,0.268,0.997,2.82,0.785,0.336,0.9,1.07,0.826,0.455,0.349,0.215,-1.2 (inactive)
CCCCC(O)C1C=CC2C(=O)NC(=O)C2N1Nc1ccccn1 (stereo not given),0.082,0.0557 (inactive),-0.155,0.0377,0.885,-0.234,0.386,-1.01,-0.0858,0.344,1.12,0.0748,0.205,-0.796,-0.117,0.256,-0.0561,-0.0094,0.135,-0.407 (inactive)
Cc1ccccc1C(O)C1C=CC2C(=O)N(c3ccccc3)C(=O)C2N1Nc1ccccc1F (stereo not given),1.03,0.805 (inactive),0.195,0.161,0.77,3.01,-0.0703,1.23,-0.52,1.09,2.08,1.22,0.622,1.06,1.01,0.624,-0.932,-0.245,1.15,-0.782 (inactive)
C=CCC(OC(C)=O)[C@@H]1[C@@H](N(Cc2ccc(-c3cccc(C(F)(F)F)c3)o2)C(=O)c2cccc3ccccc23)c2cc(OCCCO)ccc2N1C(=O)c1ccc2ccccc2n1 (stereo not given in full),-0.197,-0.116 (inactive),0.0248,-0.103,-0.162,0.385,-0.202,-0.258,0.328,-0.18,-0.188,-0.696,-0.323,-0.0203,0.587,0.0226,-0.431,0.375,-0.0681,0.587 (inactive)
CN(C)CCCCNC(=O)[C@H]1C[C@H]2C(=O)NCC(=O)N2[C@H]1c1cccc(OCCO)c1,-0.539,0.0388 (inactive),-0.179,-0.146,0.655,0.0949,-0.235,-0.705,0.281,-0.408,0.465,-0.74,-0.539,-1.59,0.991,0.817,0.411,0.748,0.169,1.59 (inactive)
COC(=O)c1ccc([C@H](NC(=O)c2ccccc2)[C@]2(C)C[C@H]2C2CCCCC2)cc1,0.543,0.293 (inactive),0.237,-0.0282,0.158,1.89,0.416,0.715,-0.941,0.551,0.494,1.18,0.591,0.707,0.412,-0.639,0.85,-0.41,1.21,1.51 (inactive)
[N-]=[N+]=NCc1ccccc1[C@@H]1OC(c2ccc(OCCCO)cc2)=N[C@]1(Cc1ccccc1)C(=O)NCc1ccccc1,0.937,-0.04 (inactive),0.0774,-0.0349,0.782,2.99,0.388,0.826,-0.691,1.08,0.491,1.18,1.11,0.734,0.846,-0.0705,0.012,-0.0948,1.03,0.294 (inactive)
C/C=C/CN(C(=O)C#Cc1ccccc1)[C@H](CO[Si](C)(C)C(C)(C)C)c1ccccc1,-0.907,-0.357 (inactive),-0.384,-0.22,0.599,0.043,-0.155,0.248,-0.553,-1.17,-1.73,-0.0136,-0.1,-2.12,-1.52,-1.25,0.2,-0.977,-1.7,-0.178 (inactive)
C=C(COC)/C(=C/C[C@H](OC(=O)c1ccncc1)c1cccc(OCCO)c1)c1cnc2ccccc2c1,0.671,1.56 (inactive),0.279,-0.0681,0.855,1.21,0.444,1.3,1.23,1.09,2.08,1.22,0.521,0.893,1.36,0.694,0.365,1.62,1.4,-0.631 (inactive)
